For eleven compounds, Percent Effect results are on record in ChEMBL document CHEMBL3988442, “University of Dundee, Small-Polar-MMV Screening Library” (2021).

Design in all cases: scale not given: direction of the effect not stated beside the values
In test [1] the target is Protein translocase subunit SecA (Escherichia coli (strain K12)) (UniProt P10408). Briefly: Assay to Identify E. coli SecA ATPase Inhibitors. The format is functional. The conditions noted are these: 30 µM.
The target in test [2] is T1, Ubiquitin-activating enzyme e1, putative (Leishmania donovani (strain BPK282A1)) (UniProt E9BSI1).
T1 sequence (whole entry): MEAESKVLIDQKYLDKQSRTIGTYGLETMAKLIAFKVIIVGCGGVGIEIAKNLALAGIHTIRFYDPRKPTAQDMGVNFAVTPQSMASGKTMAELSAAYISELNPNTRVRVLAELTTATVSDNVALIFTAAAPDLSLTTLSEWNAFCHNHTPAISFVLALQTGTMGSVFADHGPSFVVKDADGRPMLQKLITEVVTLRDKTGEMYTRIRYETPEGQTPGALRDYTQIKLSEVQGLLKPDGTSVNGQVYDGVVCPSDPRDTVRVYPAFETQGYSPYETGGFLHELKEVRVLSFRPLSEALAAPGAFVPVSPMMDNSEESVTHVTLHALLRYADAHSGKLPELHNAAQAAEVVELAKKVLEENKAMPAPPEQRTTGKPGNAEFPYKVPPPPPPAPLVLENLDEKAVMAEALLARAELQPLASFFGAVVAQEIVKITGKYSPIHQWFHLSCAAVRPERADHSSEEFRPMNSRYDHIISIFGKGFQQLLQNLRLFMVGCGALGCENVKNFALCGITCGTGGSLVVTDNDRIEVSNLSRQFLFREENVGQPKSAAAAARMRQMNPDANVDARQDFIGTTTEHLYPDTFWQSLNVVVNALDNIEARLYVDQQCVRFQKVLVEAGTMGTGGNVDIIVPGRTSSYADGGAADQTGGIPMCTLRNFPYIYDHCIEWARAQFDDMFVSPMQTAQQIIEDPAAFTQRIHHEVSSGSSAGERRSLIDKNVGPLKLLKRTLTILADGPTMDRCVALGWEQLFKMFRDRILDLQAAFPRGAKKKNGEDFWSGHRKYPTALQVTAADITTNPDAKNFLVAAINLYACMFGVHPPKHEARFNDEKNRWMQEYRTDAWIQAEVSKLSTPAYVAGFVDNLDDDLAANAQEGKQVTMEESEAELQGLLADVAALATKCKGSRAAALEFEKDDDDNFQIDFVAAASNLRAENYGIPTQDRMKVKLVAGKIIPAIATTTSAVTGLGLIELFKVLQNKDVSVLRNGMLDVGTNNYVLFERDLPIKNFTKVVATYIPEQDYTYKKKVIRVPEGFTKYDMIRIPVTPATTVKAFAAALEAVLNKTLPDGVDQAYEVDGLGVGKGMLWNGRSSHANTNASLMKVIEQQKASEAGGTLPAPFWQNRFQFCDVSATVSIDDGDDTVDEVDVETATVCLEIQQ
The test can be described thus: Leishmania donovani Ubiquitin Activating Enzyme (LdE1). Type of test: functional. The conditions noted are these: 30 µM.

For test [3], the target named is Sialic acid-binding Ig-like lectin 9 (Homo sapiens) (UniProt Q9Y336). The test can be described thus: Hs-Siglec9 ALPHAscreen SOP 20170721. The conditions noted are these: 10 µM.
Chain of Sialic acid-binding Ig-like lectin 9 (Homo sapiens) (Q9Y336 whole entry): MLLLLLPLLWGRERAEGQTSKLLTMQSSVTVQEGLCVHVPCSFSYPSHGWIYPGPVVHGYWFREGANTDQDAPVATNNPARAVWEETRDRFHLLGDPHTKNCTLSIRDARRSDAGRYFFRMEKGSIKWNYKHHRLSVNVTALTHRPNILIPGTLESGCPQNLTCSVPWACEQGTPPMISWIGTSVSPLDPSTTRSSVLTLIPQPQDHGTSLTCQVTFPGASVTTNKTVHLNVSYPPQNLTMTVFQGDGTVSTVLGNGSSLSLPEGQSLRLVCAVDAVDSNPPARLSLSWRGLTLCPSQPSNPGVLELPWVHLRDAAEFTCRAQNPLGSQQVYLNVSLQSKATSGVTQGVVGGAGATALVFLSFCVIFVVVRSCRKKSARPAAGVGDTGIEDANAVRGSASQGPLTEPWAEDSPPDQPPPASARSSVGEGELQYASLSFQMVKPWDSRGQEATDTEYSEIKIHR
The next test concerns Trypanosoma cruzi. Briefly: Trypanosoma cruzi phosphomannomutase and mannose-1-phosphate guanylyltransferase assay. The format is functional. The conditions noted are these: 10 µM.
In test [4] the target is T2, Arginase-2, mitochondrial (Homo sapiens) (UniProt P78540).
T2 sequence (whole entry): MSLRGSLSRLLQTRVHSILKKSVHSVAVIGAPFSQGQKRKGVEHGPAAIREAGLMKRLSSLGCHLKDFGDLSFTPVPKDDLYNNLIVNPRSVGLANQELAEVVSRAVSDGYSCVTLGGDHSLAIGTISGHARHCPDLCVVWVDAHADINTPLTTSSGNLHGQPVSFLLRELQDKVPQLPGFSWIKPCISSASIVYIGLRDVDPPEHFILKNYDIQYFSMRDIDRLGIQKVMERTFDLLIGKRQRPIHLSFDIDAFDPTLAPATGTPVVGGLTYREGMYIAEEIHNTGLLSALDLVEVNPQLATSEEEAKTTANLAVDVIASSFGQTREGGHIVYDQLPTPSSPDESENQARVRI
The test can be described thus: in vitro enzyme assay to detect the production of urea directly proportional to the activity of Arginase II. Also: in the data most compounds retested in dose-response had high values. The conditions noted are these: 33.3 µM. The format is functional.

In test [5] the target is T3, Proteasome subunit beta (Trypanosoma cruzi) (UniProt O96673).
T3 sequence (whole entry): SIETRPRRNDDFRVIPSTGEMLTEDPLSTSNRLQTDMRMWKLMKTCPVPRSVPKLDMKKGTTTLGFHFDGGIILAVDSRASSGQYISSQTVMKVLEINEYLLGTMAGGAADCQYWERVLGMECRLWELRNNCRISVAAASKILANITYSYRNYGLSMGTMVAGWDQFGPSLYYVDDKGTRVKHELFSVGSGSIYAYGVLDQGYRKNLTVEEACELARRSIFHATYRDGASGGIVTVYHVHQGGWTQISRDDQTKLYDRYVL
Briefly: Trypanosoma cruzi proteasome chymotrypsin-like activity (TcProtChymo) assay. Also: in the data most compounds retested in dose-response had high values. Type of test: functional. The conditions noted are these: 9.37 µM.

For a further test, the species on record is Homo sapiens. The test can be described thus: To identify inhibition of the IFN signalling (Jak-Stat) pathway via expression of an eGFP reporter gene under the control of an IFN-stimulated response element (ISRE) containing MxA promoter. Type of test: functional. The conditions noted are these: 30 µM.
For test [6], the target named is T4, Tyrosyl-tRNA synthetase, putative (Trypanosoma cruzi (strain CL Brener)) (UniProt Q4DSP6).
T4 sequence (whole entry): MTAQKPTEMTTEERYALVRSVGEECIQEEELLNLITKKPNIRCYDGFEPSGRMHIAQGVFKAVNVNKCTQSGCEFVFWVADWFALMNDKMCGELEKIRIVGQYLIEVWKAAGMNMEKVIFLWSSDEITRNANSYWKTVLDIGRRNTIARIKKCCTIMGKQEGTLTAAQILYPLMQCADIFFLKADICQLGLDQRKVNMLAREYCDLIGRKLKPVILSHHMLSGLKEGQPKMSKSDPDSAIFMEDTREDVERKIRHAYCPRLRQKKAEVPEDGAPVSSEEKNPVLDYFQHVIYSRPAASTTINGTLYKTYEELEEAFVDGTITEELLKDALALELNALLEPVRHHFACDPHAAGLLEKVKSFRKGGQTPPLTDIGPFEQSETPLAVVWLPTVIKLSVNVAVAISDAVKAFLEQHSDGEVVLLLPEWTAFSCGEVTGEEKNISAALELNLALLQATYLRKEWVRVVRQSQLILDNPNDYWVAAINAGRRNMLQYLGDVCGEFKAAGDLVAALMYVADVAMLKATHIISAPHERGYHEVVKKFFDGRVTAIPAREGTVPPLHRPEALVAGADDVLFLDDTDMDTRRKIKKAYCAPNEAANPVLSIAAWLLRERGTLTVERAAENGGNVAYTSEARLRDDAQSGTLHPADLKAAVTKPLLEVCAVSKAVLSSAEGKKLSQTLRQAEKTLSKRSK
Briefly: Trypanosoma cruzi tyrosyl tRNA synthetase (TcYRS) _High Tyrosine SOP. Also: in the data most compounds retested in dose-response had high values. The format is functional. The conditions noted are these: 30 µM.

Test [7] deals with T4, Tyrosyl-tRNA synthetase, putative (Trypanosoma cruzi (strain CL Brener)). The test can be described thus: Trypanosoma cruzi tyrosyl tRNA synthetase (TcYRS) SOP. Type of test: functional. The conditions noted are these: 30 µM.
Test [8] deals with Chromo domain-containing protein 1 (Saccharomyces cerevisiae (strain ATCC 204508 / S288c) (Baker's yeast)) (UniProt P32657). Briefly: ScCHD-1 Enzyme Inhibition Assay. Also: in the data most compounds retested in dose-response had high values. The conditions noted are these: 30 µM. The format is functional.
Chain of Chromo domain-containing protein 1 (Saccharomyces cerevisiae (strain ATCC 204508 / S288c) (Baker's yeast)) (P32657 whole entry, the tested form may be a part): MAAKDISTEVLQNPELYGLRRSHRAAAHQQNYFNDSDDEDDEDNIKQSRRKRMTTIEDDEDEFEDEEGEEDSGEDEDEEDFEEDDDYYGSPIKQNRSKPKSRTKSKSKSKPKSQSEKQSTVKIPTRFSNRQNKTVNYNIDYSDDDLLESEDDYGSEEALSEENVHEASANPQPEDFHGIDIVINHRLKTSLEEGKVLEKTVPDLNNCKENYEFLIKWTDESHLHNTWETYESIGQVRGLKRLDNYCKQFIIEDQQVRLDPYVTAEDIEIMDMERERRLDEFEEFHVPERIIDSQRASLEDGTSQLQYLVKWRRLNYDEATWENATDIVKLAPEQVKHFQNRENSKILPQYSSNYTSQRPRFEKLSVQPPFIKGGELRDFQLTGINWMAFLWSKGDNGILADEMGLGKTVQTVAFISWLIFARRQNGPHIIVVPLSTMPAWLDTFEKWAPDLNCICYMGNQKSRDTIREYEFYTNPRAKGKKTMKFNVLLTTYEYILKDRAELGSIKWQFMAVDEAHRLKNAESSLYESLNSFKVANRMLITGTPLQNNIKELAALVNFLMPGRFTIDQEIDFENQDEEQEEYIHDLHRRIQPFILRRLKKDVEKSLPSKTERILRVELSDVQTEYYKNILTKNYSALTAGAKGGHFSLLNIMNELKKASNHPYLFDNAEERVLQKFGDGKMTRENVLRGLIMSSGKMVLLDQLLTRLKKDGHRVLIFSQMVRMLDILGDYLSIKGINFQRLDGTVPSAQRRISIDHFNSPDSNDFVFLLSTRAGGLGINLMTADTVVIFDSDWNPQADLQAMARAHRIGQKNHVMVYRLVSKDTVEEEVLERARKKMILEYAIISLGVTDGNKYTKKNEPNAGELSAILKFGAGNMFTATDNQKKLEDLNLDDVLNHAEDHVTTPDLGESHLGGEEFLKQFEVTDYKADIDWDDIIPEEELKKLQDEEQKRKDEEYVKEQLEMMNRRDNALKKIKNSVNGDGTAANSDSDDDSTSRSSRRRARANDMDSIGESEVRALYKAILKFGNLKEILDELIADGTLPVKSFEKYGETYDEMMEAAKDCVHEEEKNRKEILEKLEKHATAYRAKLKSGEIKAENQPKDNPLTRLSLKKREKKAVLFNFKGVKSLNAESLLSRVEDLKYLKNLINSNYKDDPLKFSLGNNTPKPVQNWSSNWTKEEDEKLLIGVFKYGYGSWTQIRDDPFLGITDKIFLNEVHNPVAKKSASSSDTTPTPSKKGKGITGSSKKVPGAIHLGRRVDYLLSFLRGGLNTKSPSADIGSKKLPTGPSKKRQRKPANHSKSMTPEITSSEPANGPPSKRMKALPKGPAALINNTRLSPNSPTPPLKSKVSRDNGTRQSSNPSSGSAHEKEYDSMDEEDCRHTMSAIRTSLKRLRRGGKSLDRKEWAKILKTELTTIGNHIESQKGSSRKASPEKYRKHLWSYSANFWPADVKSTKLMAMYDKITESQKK

For some assays here: Entries with a potency or affinity are not part of this list.

Chain of Protein translocase subunit SecA (Escherichia coli (strain K12)) (P10408 whole entry): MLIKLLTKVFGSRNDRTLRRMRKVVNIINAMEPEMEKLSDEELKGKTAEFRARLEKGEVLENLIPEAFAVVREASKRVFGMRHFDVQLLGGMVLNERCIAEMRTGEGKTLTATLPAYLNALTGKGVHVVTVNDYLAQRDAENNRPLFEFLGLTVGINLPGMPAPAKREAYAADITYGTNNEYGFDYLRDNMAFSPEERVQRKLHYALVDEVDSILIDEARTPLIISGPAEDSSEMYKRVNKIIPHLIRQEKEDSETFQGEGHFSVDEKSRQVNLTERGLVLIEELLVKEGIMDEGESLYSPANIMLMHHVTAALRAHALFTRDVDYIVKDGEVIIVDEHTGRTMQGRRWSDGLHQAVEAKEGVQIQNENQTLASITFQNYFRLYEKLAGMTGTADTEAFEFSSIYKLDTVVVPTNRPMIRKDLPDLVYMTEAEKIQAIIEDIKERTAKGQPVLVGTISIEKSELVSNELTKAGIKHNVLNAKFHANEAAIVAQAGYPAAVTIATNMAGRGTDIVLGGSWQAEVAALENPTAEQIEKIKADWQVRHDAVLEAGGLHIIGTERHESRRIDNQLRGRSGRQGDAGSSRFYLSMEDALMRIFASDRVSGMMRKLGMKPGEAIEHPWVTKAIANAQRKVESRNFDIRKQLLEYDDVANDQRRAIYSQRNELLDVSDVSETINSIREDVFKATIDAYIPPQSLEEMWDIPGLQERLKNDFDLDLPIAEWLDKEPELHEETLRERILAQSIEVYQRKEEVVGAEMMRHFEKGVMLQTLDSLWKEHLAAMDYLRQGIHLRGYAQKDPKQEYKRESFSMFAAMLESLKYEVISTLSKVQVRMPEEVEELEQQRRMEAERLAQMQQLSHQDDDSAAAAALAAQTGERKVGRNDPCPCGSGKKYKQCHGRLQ

With `O=C(NCc1cc[nH]n1)NCC(c1ccc(F)cc1)N1CCOCC1` (stereo not given), the Percent Effect in test [1] was -1.44%; in test [2], 23.1%; in test [3], -10.9%; in the test with Trypanosoma cruzi it was 4.79%; in test [4] it was 2.87%; in test [5], 7.93%. In addition, the Percent Effect is 8.57% in the test listed under Homo sapiens, 4.31% in test [6], 20.5% in test [7] and -7.47% in [8].
For `COCCC(=O)N1CCn2c(COCC3CC3)cnc2C1C` (stereo not given), the Percent Effect in test [1] was -9.04%; in test [2], 1.3%; in test [3], 6.82%; in the test with Trypanosoma cruzi it was -3.6%; in [4], -3.24%; in test [5] it was 4.33%. Moreover, the Percent Effect is -4.92% in the test listed under Homo sapiens, 0.526% in [6], 5.13% in test [7] and -2.88% in [8].
As to `CC(C)n1[nH]c(=O)c2c1NC(=O)CC2c1cccc(OC(F)F)c1` (stereo not given), the Percent Effect in test [1] was -3.01%; in test [2], 2.7%; in test [3], -4.26%; with Trypanosoma cruzi, -8.63%; in test [4], -1.75%; in [5], 16.1%. The Percent Effect in the test listed under Homo sapiens was 27.6%; in [6], 1.6%; in test [7] it was 2.44%; in test [8], -5.54%.
With `CC(=O)N1CCc2c(nc(-c3ccncc3)nc2N(C)CC(O)CO)C1` (stereo not given), the Percent Effect in test [1] is -4.98%; in test [2], 2.7%; in test [3] it was 3.26%; in the test on Trypanosoma cruzi, -2.62%; in test [4], 5.94%; in test [5], 3.94%. In addition, the Percent Effect in the test filed under Homo sapiens is 12.2%; in test [6], 5.85%; in test [7], 14.6%; in test [8], -4.24%.
With `CN(Cc1noc(C2CC2)n1)C1CCN(Cc2nnc(C3CC3)o2)C1` (stereo not given), the Percent Effect was 4.16% in [1]; 15.6% in test [2]; -1.39% in test [3]; -6.16% in the test on Trypanosoma cruzi; 1.02% in test [4]; 17.4% in test [5]. Also, the Percent Effect in the test filed under Homo sapiens is 20.4%; in test [6], 6.86%; in test [7], 16.5%; in test [8] it was -8.04%.
`COCc1cccc(NS(=O)(=O)c2cc(C(=O)O)cs2)c1`: the Percent Effect was -3.18% in test [1]; 5.13% in [2]; -6.44% in [3]; 2.91% in the test with Trypanosoma cruzi; 2.46% in [4]; 8.11% in test [5]. Moreover, the Percent Effect is 4.97% in the test listed under Homo sapiens, 3.35% in [6], 13.2% in [7] and -5.54% in [8].
Regarding `Cc1noc(C)c1C(=O)N1C[C@H]2CCC[C@@]2(COc2ccccn2)C1`, the Percent Effect is -6.59% in test [1]; 11.7% in test [2]; 1.71% in test [3]; 8.28% in the test on Trypanosoma cruzi; -7.29% in [4]; 12.3% in test [5]. In addition, the Percent Effect in the test filed under Homo sapiens was -28.1%; in test [6], 3.68%; in [7], 12.8%; in test [8] it was -2.44%.
`Cc1ccc(CN2CCC(c3nnc(CN4CCCCC4)n3C)CC2)o1`: the Percent Effect in test [1] was -5.23%; in [2], 0%; in [3], 2.13%; in the test with Trypanosoma cruzi, -0.873%; in [4] it was -0.35%; in [5], 5.99%. The Percent Effect worked out at 1.11% in the test listed under Homo sapiens, 1.6% in test [6], 4.88% in test [7] and 3.06% in test [8].
For `COC(=O)CC(c1cnn(C)c1)c1oc(C)cc(=O)c1O` (stereo not given), the Percent Effect in test [1] was -7.67%; in test [2], 0%; in test [3] it was 0.282%; with Trypanosoma cruzi, -5.33%; in [4], -3.85%; in test [5], 6.85%. In addition, the Percent Effect in the test listed under Homo sapiens is 8.46%; in [6] it was 0.532%; in test [7] it was 0%; in test [8] it was -1.21%.
On to `Cc1cnn(C2CCCN(C(=O)c3cc(C4CC4)on3)C2)c1` (stereo not given), for which the Percent Effect is -4.9% in test [1]; 10.3% in [2]; -6.25% in [3]; 5.16% with Trypanosoma cruzi; 0.82% in test [4]; -0.939% in test [5]. Moreover, the Percent Effect in the test listed under Homo sapiens is -0.883%; in test [6] it was 4.31%; in test [7] it was 10.8%; in test [8], -1.27%.
On to `COc1cc(C)c(S(=O)(=O)NCc2cccnc2N(C)C)c(C)c1`, for which the Percent Effect in test [1] is 0.224%; in test [2], 23.4%; in test [3] it was -2.16%; in the test with Trypanosoma cruzi, 0%; in test [4], -5.53%; in test [5] it was 19.8%. In addition, the Percent Effect was 52.1% in the test listed under Homo sapiens, 4.9% in test [6], 28.2% in [7] and -10.7% in test [8].
